This is a sample that favours compounds with a hit; in the whole collection about 2.1% have one here.
aSyn yeast inh – inhibitors of alpha-synuclein toxicity in yeast. Yeast expressing alpha-synuclein, growth rescue, BacTiter-Glo, 24 h. Potency, µM (top dose mostly 46.1 µM), for inactives: at the highest dose growth rescue (activation), most hits filed as activators. actives 0.14% (n = 370,000). AID 652106; further: % of control where 0% means no effect; nearly all actives have a fitted effect of over 65% in size
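Rescue of yeast growth: cells expressing toxic alpha-synuclein, induced in galactose at OD600 0.02, incubated with compound 24 h at 30 C. ATP luminescence quantified growth; inhibitors of toxicity appear as activators.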
Abeta rescue – compounds reversing amyloid beta toxicity in yeast; yeast expressing A-beta42, growth rescue, OD600, 48 h; response scale: 0% DMSO, 100% iron-clioquinol control; Potency, µM (series often up to 46.1 µM), actives largely listed as activators; actives 0.063% (n = 410,000); AID 1347071; further: nearly all actives have a fitted effect of over 55% in size
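Yeast A-beta toxicity model in growth medium with pinned compounds, 48 h at 30 C; growth read as absorbance at 600 nm. Normalized to FeCl3/clioquinol equimolar mix (positive) and DMSO (negative).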
TDP-43 yeast inh – rescues yeast growth from TDP-43 toxicity. actives 1.8% (n = 410,000). AID 652104. Potency, µM (top dose mostly 46.1 µM), without a hit: at the top dose growth rescue (activation), usual class: activators. TDP-43 expressing yeast growth rescue, BacTiter-Glo, 24 h; further: % of control where 0% means no effect; nearly all actives have a fitted effect of over 50% in size
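Yeast expressing TDP-43 (pregrown in raffinose, seeded at OD600=0.02 in galactose medium) exposed to compounds 24 hr at 30 deg C. Growth read by BacTiter-Glo luminescence; rescue of toxicity appears as increased signal.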
FUS suppressor – suppressors of FUS proteinopathy in yeast; actives 0.24% (n = 390,000); AID 1347120; Potency, µM (top dose mostly 76.6 µM), most hits filed as activators; S. cerevisiae FUS-expressing, growth rescue, OD600, 24 h;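 further: plate controls were DMSO vehicle for no effect and reference control for full effect; nearly all actives have a fitted effect of over 55% in size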
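Quantitative HTS measuring growth restoration of FUS-toxic yeast. Galactose-induced cells (OD 0.005) were exposed 24hr at 30C to compounds at several concentrations, then absorbance at 600 nm was recorded.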
The depositor's hits bear a star; [ ] = another dose, or the depositor's remark. The call rests on the fitted dose curve; in most records, active means well fitted curve in the direction sought with a large enough effect; inconclusive means small, poorly fitted or top-dose-only effect, or another doubt; inactive means no such curve, though single readings can be large; an effect the other way counts as inactive or inconclusive. Potency means the concentration at half of the fitted maximal effect.

`COc1ccc(-c2nc3ccccc3o2)cc1NC(=O)COc1ccc(C)cc1` gave aSyn yeast inh 4%.
Screening O=C(O)c1ccc(C(=O)Nc2cccc3cccnc23)cc1 returned aSyn yeast inh 8%.
`O=C(c1ccc(N2CCN(C(=O)c3ccc(F)cc3F)CC2)cc1)c1cccc(F)c1` gave aSyn yeast inh 10%, Abeta rescue inactive, TDP-43 yeast inh 18µM* and FUS suppressor inactive.
Screening O=[N+]([O-])c1ccc(Nc2ccccc2)c2nonc12 returned aSyn yeast inh 5%, Abeta rescue inactive, TDP-43 yeast inh -5% and FUS suppressor inactive.
Cc1c(NC(=O)/C(C#N)=C/c2ccc(-c3ccc(Cl)cc3)o2)c(=O)n(-c2ccccc2)n1C was read as aSyn yeast inh 1%, Abeta rescue inactive, TDP-43 yeast inh 32µM* and FUS suppressor inconclusive.
Screening COc1cccc(C(=O)NCCc2sc(-c3cccc(C)c3)nc2C)c1 returned aSyn yeast inh -8%, Abeta rescue inactive, TDP-43 yeast inh 25µM* and FUS suppressor inconclusive.
For C=CCC[C@@H](Cc1ccc(F)cc1)C(=O)OC[C@H]1CCCN1C(=O)[C@@H](CC=C)CC(=O)N[C@H](CO)Cc1ccccc1 the results were aSyn yeast inh -1%, Abeta rescue inactive, TDP-43 yeast inh 19% and FUS suppressor inconclusive.
Screening COc1cc(-c2csc(C)n2)ccc1O returned aSyn yeast inh 0%, Abeta rescue inactive, TDP-43 yeast inh 16% and FUS suppressor inactive.
`Cc1cccc(N2CCN(C(=O)c3ccc(NC(=O)c4nsc5ccccc45)cc3)CC2)c1C` gave Abeta rescue inactive, TDP-43 yeast inh 9% and FUS suppressor inactive.
COc1ccc(NC(=O)C2Cc3c(-c4ccc(Cl)cc4)ccnc3O2)cn1 (stereo not given) was read as aSyn yeast inh 14%, Abeta rescue inactive, TDP-43 yeast inh 35µM* and FUS suppressor inactive.
CCc1ccccc1NC(=O)CSc1ncc(S(=O)(=O)c2ccccc2)c(N)n1 was read as Abeta rescue inactive, TDP-43 yeast inh 20% and FUS suppressor inactive.
For N/C(=N\OC(=O)c1ccc(Br)cc1)c1cccc([N+](=O)[O-])c1 the results were aSyn yeast inh -17%, Abeta rescue inactive, TDP-43 yeast inh 10µM* and FUS suppressor inactive.
Screening Cc1cccc(Cn2c(C(C)O)nc3ccccc32)c1 (stereo not given) returned aSyn yeast inh 0%, Abeta rescue inactive, TDP-43 yeast inh 11% and FUS suppressor inactive.
CCOC(=O)c1sc(NC(=O)c2c(-c3ccccc3)c(-c3ccccc3)nn(C)c2=O)nc1C was read as Abeta rescue inactive, TDP-43 yeast inh 16µM* and FUS suppressor inconclusive.
Screening COc1ccc(OC)c(-c2csc(NC(=O)Cn3[nH]c(=O)c4ccccc4c3=O)n2)c1 returned aSyn yeast inh -3%, Abeta rescue inactive, TDP-43 yeast inh -20% and FUS suppressor 40µM*.
O=C1CSC(=S)N1c1ccccc1 was read as aSyn yeast inh -6%, Abeta rescue inactive and TDP-43 yeast inh 14%.
Cc1ccccc1C(=O)Nc1cccc(NC(=S)NC(=O)c2cccs2)c1 was read as aSyn yeast inh -3%, Abeta rescue inactive, TDP-43 yeast inh 12% and FUS suppressor inactive.
`O=C(CC(=O)c1ccccn1)c1ccccc1` gave aSyn yeast inh 13µM*, Abeta rescue inconclusive and TDP-43 yeast inh inconclusive.
`O=S(=O)(Nc1cccc2cccnc12)c1ccc2ccccc2c1` gave aSyn yeast inh 18µM*.
Screening CC1=Nc2cc(C(=O)NC(C)C)ccc2Sc2ccc(C)cc21 returned Abeta rescue inactive, TDP-43 yeast inh 0% and FUS suppressor inactive.
For COC(=O)[C@]12C[C@H](CC(=O)NCCCN3CCCC3=O)C(=O)N(CCc3ccc(OC)c(OC)c3)C1=C[C@H](C(C)C)O[C@@H]2C1CC1 the results were FUS suppressor inactive.
`Cn1c(=O)n(C)c2cc(N3CCOCC3)c(NS(=O)(=O)c3ccc(Br)cc3)cc21` gave Abeta rescue inactive, TDP-43 yeast inh 14% and FUS suppressor inactive.
For O=C(c1ccc([N+](=O)[O-])cc1)N1CCc2ccccc2C1 the results were aSyn yeast inh 1%, Abeta rescue inactive, TDP-43 yeast inh -15%[0.397 µM] and FUS suppressor inactive.

Assay outcomes: PubChem, National Center for Advancing Translational Sciences (NCATS)
